# Source: the supplement of paper PMC13380429
# How the values were obtained:
# [1] = tested on: Vero E6 infected with SARS-CoV-2; test: morphology score (similarity to uninfected cells); higher = more like uninfected cells; details: 24 h
# [2] = tested on: Vero E6 infected with SARS-CoV-2; test: SARS-CoV-2 infection rate relative to infected DMSO; higher = more infection, active = 60 or less; details: 24 h
Structure (SMILES),morphology score [1],SARS-CoV-2 infection rate [2]
CN[C@H]1CN(c2ccc3c(=O)c(C(=O)O)cn(-c4nccs4)c3n2)C[C@@H]1OC [voreloxin] (0.833333 µM),0.068,104% (inactive)
O=C(O)CNC(=O)C1C(=O)N(C2CCCCC2)C(=O)N(C2CCCCC2)C1=O [daprodustat] (10 µM),0.206,81.5% (inactive)
Cc1ccc(NC(=O)c2ccc(CN3CCN(C)CC3)cc2)cc1Nc1nc(-c2cccnc2)cs1 [masitinib] (10 µM),0.757,43% (active)
CC(C)CCN1c2nc(Nc3cc(F)c(O)c(F)c3)ncc2N(C)C(=O)[C@@H]1C (0.833333 µM),0.164,106% (inactive)
O=C(O)C(O)C(O)C(=O)O (stereo not given) [tartaric-acid] (10 µM),-0.0312,103% (inactive)
C[C@@H]1C[C@H]2[C@@H]3C[C@H](F)C4=CC(=O)C=C[C@]4(C)[C@@]3(F)[C@@H](O)C[C@]2(C)[C@@]1(O)C(=O)COC(=O)C(C)(C)C [flumethasone-pivalate] (10 µM),0.324,80% (inactive)
CCC/C=C1\OC(=O)C2=C1CCC=C2 [ligustilide] (10 µM),0.0279,108% (inactive)
O=C(NCCN1CCOCC1)c1ccc(Cl)cc1 [moclobemide] (10 µM),0.182,103% (inactive)
[O-][S+](c1ccccc1)c1ccc2nnnn2n1 (stereo not given) (0.833333 µM),0.19,85.5% (inactive)
Cc1cc(OCc2nnc(SC3CCCC3)n2-c2cccnc2)ccc1-c1ccc(S(C)(=O)=O)cc1 (0.833333 µM),0.0612,100% (inactive)
